Among all 400,000 compounds or so, about 3,700 (0.93%) were called active. Roughly 3% stayed inconclusive and do not appear here. Calls follow the shape of the dose curve; as a rule, active = well fitted inhibition curve with a large enough effect; inconclusive = small, poorly fitted or top-dose-only effect, or another doubt; inactive = no such curve, though single readings can be large or run the other way. The list comes from a sample in which actives are over-represented; it also holds similar structures and randomly drawn compounds. More than one record can exist for a structure, and the calls need not agree.
Molecular target: Vitamin D3 receptor (Homo sapiens) (UniProt P11473)
Experiment: Inhibitors of the vitamin D receptor (VDR): qHTS
Conditions: VDR-SRC2-3 peptide fluorescence polarization, 2 h; max response, negative = inhibition: stronger effect = lower value
Source text: The vitamin D receptor (VDR) is a ligand-activated transcription factor and is partially responsible for the regulation of the endocrine system. This includes the transcriptional regulation of genes involved in the production of the parathyroid hormone (PTH) and the regulation of the blood calcium level. High levels of PHT can cause hypercalcemia in the case of primary and tertiary hyperparathyroidism. The VDR-mediated gene regulation, activated by its ligand 1,25-dihydroxyvitamin D3 (1,25-(OH)2D3), is governed by the recruitment of coactivators. Our hypothesis is that small molecules, with the ability to inhibit the interaction between VDR and certain coactivators, are able to selectively modulate VDR-mediated transcription. Our long term objective is the application these VDR-coactivator inhibitors to study the role of VDR-coactivator binding for specific VDR regulated genes. Ultimately, these molecules can be developed into new treatments for hypercalcemic hyperparathyroidism. No small molecule or non-peptide inhibitors are known for the VDR-coactivator interaction.
In a collaboration between the University of Wisconsin, Milwaukee and the NIH Chemical Genomics Center (NCGC) a HTS-compatible enzymatic assay was developed. The assay uses fluorescence polarization as its read-out to measure the inhibition between VDR and coregulator peptide SRC2-3 exerted by small molecules. This assay was used to screen the NIH Molecular Libraries Small Molecule Repository (MLSMR).
NIH Chemical Genomics Center [NCGC]
NIH Molecular Libraries Probe Centers Network [MLPCN]
Assay Submitter (PI): Alexander Arnold, University of Wilwaukee
Both solutions are kept at 4 deg C and protected from light and dispensed using a Kalypsys dispenser. Then 23nl of compounds and controls are added with Kalypsys pintool. […] Plate is centrifuged at 1000 RPM for 15 seconds to remove any residual bubbles. The plate is then incubate at ambient room temperature for 2 hours.
% is scaled to controls: 0 for no effect and ±100 for the full control effect; potency is read from the fitted curve at half-maximal effect.

Vitamin D3 receptor (Homo sapiens), sequence (P11473 whole entry, looked up): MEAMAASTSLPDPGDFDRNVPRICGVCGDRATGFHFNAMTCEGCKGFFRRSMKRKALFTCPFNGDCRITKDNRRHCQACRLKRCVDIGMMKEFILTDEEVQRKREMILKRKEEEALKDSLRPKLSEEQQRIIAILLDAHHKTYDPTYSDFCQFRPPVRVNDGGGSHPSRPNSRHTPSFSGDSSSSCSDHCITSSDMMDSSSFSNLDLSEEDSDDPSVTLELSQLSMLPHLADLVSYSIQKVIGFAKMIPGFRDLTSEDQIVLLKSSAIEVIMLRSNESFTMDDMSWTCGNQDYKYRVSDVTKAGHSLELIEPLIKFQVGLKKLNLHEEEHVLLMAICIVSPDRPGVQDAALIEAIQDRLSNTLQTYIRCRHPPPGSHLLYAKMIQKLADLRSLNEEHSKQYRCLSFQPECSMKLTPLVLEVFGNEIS

SMILES	Potency	max response, negative = inhibition
CCCOC(=O)c1ccc(N2C(=O)c3ccccc3C2=O)cc1		-19.4% (inactive)
O=C(Nc1cccc2cccnc12)C(F)(F)F		3.86% (inactive)
COc1ccccc1Nc1nc(N)nc(N)c1S(=O)(=O)c1ccccc1		15.2% (inactive)
O=C(O)CCCN1C(=O)c2ccccc2Sc2ncccc21		23.5% (inactive)
Cc1cnc(CNc2nc(-c3cccnc3)nc3ccccc23)cn1		-20.5% (inactive)
COc1ccccc1NC(=O)/C=C/C(N)=O		1.2% (inactive)
COc1ccccc1NC(=O)[C@H](COCc1ccccc1)NC(=O)OC(C)(C)C		6.86% (inactive)
O=C1C(c2ccccn2)=[N+]([O-])c2ccccc21	12.6 µM (active)	
O=C(c1ccco1)N1CCC2(CC1)CN(c1ncccn1)C2		-6.75% (inactive)
CCOC(=O)Cc1csc(NC(=O)CSc2nc(C)cc(=O)[nH]2)n1	44.7 µM (active)	
CC[C@]1([C@H]2O[C@@H]([C@@H]3O[C@](O)(CO)[C@@H](C)C[C@H]3C)C[C@H]2C)CC[C@@H]([C@]2(C)CC[C@@]3(C[C@@H](O)[C@@H](C)[C@@H]([C@H](C)[C@H](OC)[C@H](C)C(=O)O)O3)O2)O1		3.44% (inactive)
Cc1cccc(CSc2nc3ccncc3n2CC(=O)N(C)C2CCCCC2)c1		-0.866% (inactive)
Nc1ccc2c(c1)C(O)c1ccc(Cl)cc1-2 (configuration not stated)		1.49% (inactive)
COc1cc(C(=O)Nc2ccc(OCc3cc(=O)n4ccc(C)cc4n3)cc2)cc(OC)c1OC		15.3% (inactive)
CCOc1cc(/C=C(\C#N)C(=O)Nc2ccccc2C)ccc1OCc1cc(=O)n2nc(CC)sc2n1		-13.9% (inactive)
O=S(=O)(c1cccc(C(F)(F)F)c1)N1CCN(c2nc(-c3cccs3)nc3ccccc23)CC1		3.96% (inactive)
CC(=O)N(c1ccc2oc(=O)sc2c1)S(=O)(=O)c1ccc(C)cc1	70.8 µM (active)	
Cc1cccc2nc(-c3ccc(Cl)s3)c(Nc3ccc4c(c3)OCCO4)n12		-14.5% (inactive)
COc1ccccc1N1CCN(/N=C/c2ccc(O)cc2O)CC1		-16.7% (inactive)

SMILES	Potency	max response, negative = inhibition
Cc1cccc(NC(=O)CSc2ncc(-c3ccccc3)[nH]2)c1C		-15.6% (inactive)
COc1ccc(-c2nc3sc(CCNS(=O)(=O)c4ccc(F)c(C)c4)c(C)n3n2)cc1		16% (inactive)
c1ccc(Cn2nnc3c(N4CCCCC4)ncnc32)cc1		7.87% (inactive)
Cc1ccc(CN2C(=O)SC(Nc3ccccc3)C2=O)cc1 (configuration not stated)		-7.63% (inactive)
COc1cc(C(=O)NCCS(=O)(=O)N2CCN(c3ccccc3)CC2)cc(OC)c1OC		22.4% (inactive)
Cc1c(Cl)cccc1NC(=O)c1noc2c1CCCC2		-14.6% (inactive)
C=CC(=O)c1ccc2ccccc2c1	1.78 µM (active)	
O=C(Cn1cnc2c(OCc3ccccc3)ncnc21)NCCCn1ccnc1		6.56% (inactive)
CCCCCn1c(CCCNC(=O)c2ccccc2OC)nc2ccccc21		10.5% (inactive)
COc1cccc(NCCC(=O)c2cccc([N+](=O)[O-])c2)c1	79.4 µM (active)	
CCCN1CCN(CCCNC(=O)c2cnn(-c3ccc(C)cc3)c2-n2cccc2)CC1		13.2% (inactive)
O=C(NCC1COc2ccccc2O1)C1(c2ccccc2)CCCC1 (configuration not stated)		-20% (inactive)
CCOC(=O)c1cc2c(=O)n3ccccc3nc2n(CCCOC)c1=NC(=O)C(C)(C)Oc1ccc(Cl)cc1		-19.6% (inactive)
CCOc1ccc(N(Cc2ccccc2)C(=O)c2nc(SCC)ncc2Cl)cc1		3.07% (inactive)
COc1cc(Nc2nc(-c3ccc(OC)c(OC)c3)nc3ccccc23)cc(OC)c1		19% (inactive)
COc1ccc(CCNC(=O)c2ccc(CSCc3ccc(C)cc3)o2)cc1OC		9.55% (inactive)
Nc1ccccc1SC(C[N+](=O)[O-])c1ccccc1 (configuration not stated)	3.55 µM (active)	
CCOC(=O)c1cnc2c(C)cc(Cl)cc2c1NCCc1ccc(OC)c(OC)c1		2.98% (inactive)
Cc1ccc(C)c(Nc2nnc(-c3ccc(C)c(S(=O)(=O)N4CCCCC4)c3)c3ccccc23)c1		2.71% (inactive)

SMILES	Potency	max response, negative = inhibition
Cc1ccc(SCC(=O)N2CCN(c3ccc(F)cc3)CC2)cc1		9.21% (inactive)
Cc1cccn2c(=O)c(/C=C(\C#N)C(N)=O)c(N3CCCCCC3)nc12		-6.66% (inactive)
Cc1cccc(C(=O)N2CCc3cc(CNC(=O)Cc4ccc(F)cc4)ccc32)c1		6.68% (inactive)
O=C(Nc1cccc([N+](=O)[O-])c1)N1CCc2ccccc2C1		5.4% (inactive)
COc1ccccc1NC(=O)C(=O)c1cc(C)n(-c2ccccc2F)c1C		14.8% (inactive)
O=C(c1cc(-c2ccc(F)cc2)on1)N1CCN(c2ccc(F)cc2)CC1	70.8 µM (active)	-26.1% (inactive)
COc1ccc(Nc2nc(-c3cccnc3)nc3ccccc23)cn1	70.8 µM (active)	
Cc1cc(C)nc(NS(=O)(=O)c2ccc(NC(=O)c3cc(=O)c4ccc(C)c(C)c4o3)cc2)n1		19.7% (inactive)
O=C(OCc1cc(Cl)ccc1OC(F)F)c1cccnc1		3.25% (inactive)
CCC(=O)N1N=C(c2ccc(OC)cc2)CC1c1cn(-c2ccccc2)nc1-c1cccs1 (configuration not stated)		-4.57% (inactive)
Cc1cccc(OCCSc2nc3ccc(NC(=O)COc4ccccc4C)cc3s2)c1		4.41% (inactive)
COc1cc(/C=C2\SC(=O)NC2=O)ccc1OCc1ccc(Cl)nc1		3.39% (inactive)
Cc1cccc(C=CC(=O)c2ccc(Cl)cc2)c1	20 µM (active)	
CCOC(=O)c1c(C)oc2nc(C)nc(N3CCN(c4ccc(OC)cc4)CC3)c12		5.63% (inactive)
CCNc1ncc2ncc(=O)n(Cc3cccc(OC)c3)c2n1	50.1 µM (active)	
CC(C)(C)c1ccc(S(=O)(=O)Nc2ccc(O)c(Sc3nc4ccccc4s3)c2)cc1		-10.5% (inactive)
COC(=O)c1sc(N2CCN(Cc3ccccc3)CC2)nc1N		1.38% (inactive)
COc1ccc2ncc3c(-c4ccc(C)c(C)c4)nn(CC(=O)NC4CCCC4)c3c2c1		5.23% (inactive)

— PubChem BioAssay AID504847 (National Center for Advancing Translational Sciences (NCATS), 2011)
